An excerpt weighted towards active compounds, which were near 2.4% of everything screened.
NOTCH ag = NOTCH pathway agonism | NOTCH signaling luciferase reporter cells, luminescence | activation, % at 2.5 µM | AID 434982 | 15,000 compounds, 0.4% hits; in the data active = activation above about 2.2%
rat GALR2 ag = activates the rat galanin receptor 2 | O08726 | cell-based GALR2 agonist screen | activation, % at 10 µM | 16,000 compounds, 0.5% hits | AID 833; in the data active = activation above about 15%
S1P1 ag = S1P1 (human) receptor agonism; P21453; S1P1 agonist cell-based reporter assay; activation, % at 4.5 µM; 16,000 compounds, 1.5% hits; in the data active = activation above about 80%
TLR4 MyD88 blk = blocks binding of human TLR4 to MyD88. Cell-based TLR4-MyD88 binding inhibition assay. inhibition, % at 10 µM. 16,000 compounds, 0.06% hits. AID 811; in the data active = inhibition above about 45%
Large screens that a line does not name were inactive.

O/N=C/c1ccc(-c2cc(C(F)(F)F)cc(C(F)(F)F)c2)o1	S1P1 ag 92
CSc1ccc(OS(=O)(=O)c2ccc(C)c(F)c2C)cc1	none
O=C(CCSCc1c(F)cccc1Cl)N1CCN(c2ncc(C(F)(F)F)cc2Cl)CC1	none
CCOC(=O)/C(C#N)=C/c1cn(-c2ccccc2)nc1-c1ccccc1	rat GALR2 ag 69
Cc1onc(-c2ccccc2Cl)c1C(=O)N1c2ccccc2NC(=O)CC1C (stereo not drawn)	none
N#Cc1cnc(Oc2ccc(Cl)cc2)nc1N	rat GALR2 ag 21
O=c1c2c(-c3ccc([N+](=O)[O-])cc3)onc2n(-c2ccccc2)c(=O)n1-c1ccccc1	S1P1 ag 123
Cc1c2c(=O)n(C)ncc2c(-c2ccccc2)n1-c1ccc([N+](=O)[O-])cc1	none
CCOC(=O)Cc1c(C)[nH]c(C(=O)OCC)c1CC(=O)OCC	none
OCc1ccc(-c2cc(C(F)(F)F)cc(C(F)(F)F)c2)o1	none
O=C(NC(=O)c1c(F)cccc1Cl)Nc1ccccc1N1CCCCC1	none
CCCCOc1ccc(-c2ccc(C#N)cc2)cc1	none (no result: NOTCH ag)
Cc1c(Cc2c(Cl)cccc2Cl)c(=O)oc2cc(O)ccc12	none
